Records with an inconclusive call do not appear. Activity calls are given as the source filed them. The call rests on the fitted dose curve; in most records, active means well fitted cell-killing curve with a large enough effect; inconclusive means small, poorly fitted or top-dose-only effect, or effect the other way; inactive means flat fitted curve, though single readings scatter. Where a SMILES comes first, the peptide text is derived from it. [ ]: non-standard residue; d: D form. PhLac = O=C(O)[CH](O)Cc1ccccc1; NMeV = CN[CH](C(=O)O)C(C)C
Experiments:
Assay in all cases: Primary qHTS to identify gynecologic anti-cancer compounds using libraries of approved drugs and bioactive compounds (AID 1345084); further: nearly all actives have a fitted effect of over 55% in size
CAOV3 = conditions: Gynecologic cancer cell panel viability, ATPlite luminescence, 48 h; series mostly up to 57.5 µM
How it was run: (§1)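 48 h compound exposure at 37 C, 5% CO2; five-point qHTS. ATPlite luminescence readout of cell ATP.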

CASKI = conditions: Gynecologic cancer cell panel viability, ATPlite luminescence, 48 h; series mostly up to 57.5 µM
How it was run: as §1

Es-2 = conditions: Gynecologic cancer cell panel viability, ATPlite luminescence, 48 h; series mostly up to 57.5 µM
How it was run: as §1

HeLa = conditions: Gynecologic cancer cell panel viability, ATPlite luminescence, 48 h; series mostly up to 57.5 µM
How it was run: as §1

Hek293T = conditions: Gynecologic cancer cell panel viability, ATPlite luminescence, 48 h, control line for the selectivity index; series mostly up to 57.5 µM
How it was run: as §1

JEG-3 = conditions: Gynecologic cancer cell panel viability, ATPlite luminescence, 48 h; series mostly up to 57.5 µM
How it was run: as §1

OV90 = conditions: Gynecologic cancer cell panel viability, ATPlite luminescence, 48 h; series mostly up to 57.5 µM
How it was run: as §1

PA-1 = conditions: Gynecologic cancer cell panel viability, ATPlite luminescence, 48 h; series mostly up to 57.5 µM
How it was run: as §1

SKOV3 = conditions: Gynecologic cancer cell panel viability, ATPlite luminescence, 48 h; series mostly up to 57.5 µM
How it was run: as §1

Tov-21-G = conditions: Gynecologic cancer cell panel viability, ATPlite luminescence, 48 h; series mostly up to 57.5 µM
How it was run: as §1

Tov112D = conditions: Gynecologic cancer cell panel viability, ATPlite luminescence, 48 h; series mostly up to 57.5 µM
How it was run: as §1
On the % scale 0 is the no-effect control and ±100 the full control effect.

CC(=O)O[C@H](C[C@@H](C)[C@H]1C(=O)[C@H](O)[C@@]2(C)[C@@H]3CCC4C(C)(C)[C@@H](O[C@@H]5OC[C@H](O)[C@H](O)[C@H]5O)CC[C@@]45C[C@@]35CC[C@]12C)[C@@H]1OC1(C)C (some centres undefined)
inactive: Potency (CAOV3) | Potency (CASKI) | Potency (Es-2) | Potency (HeLa) | Potency (Hek293T) | Potency (JEG-3) | Potency (OV90) | Potency (PA-1) | Potency (SKOV3) | Potency (Tov-21-G) | Potency (Tov112D)

C[C@@H]1O[C@@H](O[C@H]2[C@H](O[C@H]3CC[C@@]4(C)C(CC[C@]5(C)C4CC=C4C6CC(C)(C)CC[C@]6(C(=O)O[C@@H]6O[C@H](CO[C@@H]7O[C@H](CO)[C@@H](O[C@@H]8O[C@@H](C)[C@H](O)[C@@H](O)[C@H]8O)[C@H](O)[C@H]7O)[C@@H](O)[C@H](O)[C@H]6O)CC[C@]45C)[C@]3(C)CO)OC[C@H](O)[C@@H]2O)[C@H](O)[C@H](O)[C@H]1O (some centres undefined)
inactive: activity change, negative = cytotoxicity (CAOV3) 1.96% [at 6.55 µM] | activity change, negative = cytotoxicity (CASKI) -8.63% [at 6.55 µM] | activity change, negative = cytotoxicity (Es-2) 23.6% [at 6.55 µM] | activity change, negative = cytotoxicity (HeLa) -1.03% [at 6.55 µM] | activity change, negative = cytotoxicity (Hek293T) -5.22% [at 6.55 µM] | activity change, negative = cytotoxicity (JEG-3) -11.6% [at 6.55 µM] | activity change, negative = cytotoxicity (OV90) -14.8% [at 6.55 µM] | activity change, negative = cytotoxicity (PA-1) -4.46% [at 6.55 µM] | activity change, negative = cytotoxicity (SKOV3) -11.7% [at 6.55 µM] | activity change, negative = cytotoxicity (Tov-21-G) 8.28% [at 6.55 µM] | activity change, negative = cytotoxicity (Tov112D) -13.6% [at 6.55 µM]

C[C@H]1CC[C@@]2(OC1)O[C@H]1CC3C4CC=C5C[C@H](O)C[C@@H](O[C@@H]6O[C@@H](C)[C@H](O)[C@@H](O)[C@H]6O[C@@H]6O[C@@H](C)[C@H](O)[C@@H](O)[C@H]6O)[C@]5(C)C4CC[C@]3(C)[C@H]1[C@@H]2C (some centres undefined)
inactive: Potency (CAOV3) | Potency (CASKI) | Potency (Es-2) | Potency (HeLa) | Potency (Hek293T) | Potency (JEG-3) | Potency (OV90) | Potency (PA-1) | Potency (SKOV3) | Potency (Tov-21-G) | Potency (Tov112D)

CC1(CO)CC[C@]2(C(=O)O[C@@H]3O[C@H](CO)[C@@H](O)[C@H](O)[C@H]3O)CC[C@]3(C)C(=CCC4[C@@]5(C)CC[C@H](O[C@@H]6O[C@H](C(=O)O)[C@@H](O)[C@H](O)[C@H]6O)C(C)(C)C5CC[C@]43C)C2C1 (some centres undefined)
inactive: activity change, negative = cytotoxicity (CAOV3) 12.9% [at 11.6 µM] | activity change, negative = cytotoxicity (CASKI) -3.81% [at 11.6 µM] | activity change, negative = cytotoxicity (Es-2) 8.61% [at 11.6 µM] | activity change, negative = cytotoxicity (HeLa) 8.66% [at 11.6 µM] | activity change, negative = cytotoxicity (Hek293T) 11.3% [at 11.6 µM] | activity change, negative = cytotoxicity (JEG-3) 10.8% [at 11.6 µM] | activity change, negative = cytotoxicity (OV90) 2.36% [at 11.6 µM] | activity change, negative = cytotoxicity (PA-1) 28.3% [at 11.6 µM] | activity change, negative = cytotoxicity (SKOV3) 13% [at 11.6 µM] | activity change, negative = cytotoxicity (Tov-21-G) 6.77% [at 11.6 µM] | activity change, negative = cytotoxicity (Tov112D) 9.6% [at 11.6 µM]

C[C@]12CCC(=O)C=C1[C@@H](O)C[C@@H]1[C@@H]2[C@@H](O)C[C@@]2(C)[C@H]1CC[C@]2(O)C(=O)CO
inactive: Potency (CAOV3) | Potency (CASKI) | Potency (Es-2) | Potency (HeLa) | Potency (Hek293T) | Potency (JEG-3) | Potency (OV90) | Potency (PA-1) | Potency (SKOV3) | Potency (Tov-21-G) | Potency (Tov112D)

O=C(O)c1cc(O[C@@H]2O[C@H](CO[C@@H]3OC[C@@H](O)[C@H](O)[C@H]3O)[C@@H](O)[C@H](O)[C@H]2O)c2ccccc2c1O
inactive: Potency (CAOV3) | Potency (CASKI) | Potency (Es-2) | Potency (HeLa) | Potency (Hek293T) | Potency (JEG-3) | Potency (OV90) | Potency (PA-1) | Potency (SKOV3) | Potency (Tov-21-G) | Potency (Tov112D)

C=C1C[C@@]23CC[C@@H]4[C@](C)(C(=O)O)CCC[C@@]4(C)C2=CC[C@H]1C3
inactive: Potency (CAOV3) | Potency (CASKI) | Potency (Es-2) | Potency (HeLa) | Potency (Hek293T) | Potency (JEG-3) | Potency (OV90) | Potency (PA-1) | Potency (SKOV3) | Potency (Tov-21-G) | Potency (Tov112D)

CC1(C)CC[C@]2(C(=O)O)CC[C@]3(C)C(=CCC4[C@@]5(C)C[C@@H](O)[C@H](O)C(C)(C)C5CC[C@]43C)[C@@H]2[C@@H]1O (some centres undefined)
inactive: Potency (CAOV3) | Potency (CASKI) | Potency (Es-2) | Potency (HeLa) | Potency (Hek293T) | Potency (JEG-3) | Potency (OV90) | Potency (PA-1) | Potency (SKOV3) | Potency (Tov-21-G) | Potency (Tov112D)

O=C(CCCCc1ccc2ccccc2c1)C(F)(F)F
inactive: Potency (CAOV3) | Potency (CASKI) | Potency (Es-2) | Potency (HeLa) | Potency (Hek293T) | Potency (JEG-3) | Potency (OV90) | Potency (PA-1) | Potency (SKOV3) | Potency (Tov-21-G) | Potency (Tov112D)

CC(C)C(C(=O)N1CCCC1C(=O)O)N(C)C(=O)C(O)Cc1ccccc1 (centres undefined) (H-[PhLac]-[NMeV]-Pro-OH; configuration not given here)
inactive: Potency (CAOV3) | Potency (CASKI) | Potency (Es-2) | Potency (HeLa) | Potency (Hek293T) | Potency (JEG-3) | Potency (OV90) | Potency (PA-1) | Potency (SKOV3) | Potency (Tov-21-G) | Potency (Tov112D)

CC(=O)O[C@@H]1[C@@H](OC(=O)/C=C/c2ccccc2)[C@H](C)O[C@@H](O[C@H]2[C@@H]3C=CO[C@@H](O[C@@H]4O[C@H](CO)[C@@H](O)[C@H](O)[C@H]4O)[C@@H]3[C@@]3(CO)O[C@@H]23)[C@@H]1OC(C)=O
inactive: Potency (CAOV3) | Potency (CASKI) | Potency (Es-2) | Potency (HeLa) | Potency (Hek293T) | Potency (JEG-3) | Potency (OV90) | Potency (PA-1) | Potency (SKOV3) | Potency (Tov-21-G) | Potency (Tov112D)

C=C1CCC2(OC1)OC1CC3C4CC=C5CC(O)CC(O[C@@H]6OC[C@@H](O)[C@H](O)[C@H]6O)C5(C)C4CCC3(C)C1(O)C2C (some centres undefined)
inactive: Potency (CAOV3) | Potency (CASKI) | Potency (Es-2) | Potency (HeLa) | Potency (Hek293T) | Potency (JEG-3) | Potency (OV90) | Potency (PA-1) | Potency (SKOV3) | Potency (Tov-21-G) | Potency (Tov112D)

C=CC1(C)C=C2C(=O)CC3C(C)(C)CCCC3(C(=O)O)C2(O)CC1 (centres undefined)
inactive: Potency (CAOV3) | Potency (CASKI) | Potency (Es-2) | Potency (HeLa) | Potency (Hek293T) | Potency (JEG-3) | Potency (OV90) | Potency (PA-1) | Potency (SKOV3) | Potency (Tov-21-G) | Potency (Tov112D)

CC1=CCC2C(C)(CO)CCCC2(C)C1CC12OC1C(O)C(CO)=CC2O (centres undefined)
inactive: Potency (CAOV3) | Potency (CASKI) | Potency (Es-2) | Potency (HeLa) | Potency (Hek293T) | Potency (JEG-3) | Potency (OV90) | Potency (PA-1) | Potency (SKOV3) | Potency (Tov-21-G) | Potency (Tov112D)
